Results as given in publication PMC7862700, “An all-to-all approach to the identification of sequence-specific readers for epigenetic DNA modifications on cytosine”.

Assays:
Assay in all cases: DAPPL (digital affinity profiling via proximity ligation, sequencing); 10 mM Tris-HCl pH 7.5, 50 mM NaCl, 1 mM DTT, 4% glycerol, room temperature, 30 min; GST-TFs on glutathione beads, 16-mer random dsDNA library, 0.1% formaldehyde crosslink after washing; high values mean tight binding
EHF = target: T1, EHF (Homo sapiens, UniProt Q9NZC4 1-300); conditions: protein: recombinant; tags: N-terminal GST; dsDNA, one strand shown
T1 sequence: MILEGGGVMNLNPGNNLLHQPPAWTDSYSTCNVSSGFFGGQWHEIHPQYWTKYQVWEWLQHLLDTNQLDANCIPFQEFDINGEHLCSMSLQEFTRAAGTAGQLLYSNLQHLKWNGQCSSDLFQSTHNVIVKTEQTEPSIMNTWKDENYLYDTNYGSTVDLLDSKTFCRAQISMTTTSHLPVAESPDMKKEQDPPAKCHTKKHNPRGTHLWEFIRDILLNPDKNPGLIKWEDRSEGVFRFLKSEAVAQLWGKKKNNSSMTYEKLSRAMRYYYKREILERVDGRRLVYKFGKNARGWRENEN
Method in brief: (§1)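 Yeast served to express human transcription factors as GST fusions, which were then captured on glutathione beads and labelled with DNA barcodes. Pooled with a tag-only sample, they were incubated with 200 nmole of a 16-mer random double-stranded DNA library for 30 min at room temperature in Tris/NaCl/DTT/glycerol buffer, washed, crosslinked with 0.1% formaldehyde, ligated by proximity, amplified by PCR and sequenced. Dividing each hexamer's read frequency for a factor by its frequency for the tag-only sample gives the binding signal.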

HSF1 = HSF1 (Homo sapiens, UniProt Q00613 1-529); conditions: protein: recombinant; tags: N-terminal GST; chain copies: 3; dsDNA, one strand shown
Sequence of HSF1 (Q00613 whole entry): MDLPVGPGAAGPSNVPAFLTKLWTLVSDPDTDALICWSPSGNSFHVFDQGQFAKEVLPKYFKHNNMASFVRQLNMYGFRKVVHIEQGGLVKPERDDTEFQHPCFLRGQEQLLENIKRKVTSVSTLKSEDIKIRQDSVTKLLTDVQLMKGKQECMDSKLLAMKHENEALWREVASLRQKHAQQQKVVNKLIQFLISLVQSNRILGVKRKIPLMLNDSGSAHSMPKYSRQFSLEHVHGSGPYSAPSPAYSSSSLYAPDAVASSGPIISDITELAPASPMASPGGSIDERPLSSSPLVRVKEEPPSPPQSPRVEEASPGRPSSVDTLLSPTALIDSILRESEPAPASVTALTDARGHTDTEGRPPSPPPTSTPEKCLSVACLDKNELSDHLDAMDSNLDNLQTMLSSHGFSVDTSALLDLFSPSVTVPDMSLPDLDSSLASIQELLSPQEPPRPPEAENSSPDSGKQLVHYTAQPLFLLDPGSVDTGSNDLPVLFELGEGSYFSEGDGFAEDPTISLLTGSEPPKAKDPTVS
Method in brief: as §1

ELF3 = target: T2, ELF3 (Homo sapiens, UniProt P78545 1-371); conditions: protein: recombinant; tags: N-terminal GST; dsDNA, one strand shown
T2 sequence: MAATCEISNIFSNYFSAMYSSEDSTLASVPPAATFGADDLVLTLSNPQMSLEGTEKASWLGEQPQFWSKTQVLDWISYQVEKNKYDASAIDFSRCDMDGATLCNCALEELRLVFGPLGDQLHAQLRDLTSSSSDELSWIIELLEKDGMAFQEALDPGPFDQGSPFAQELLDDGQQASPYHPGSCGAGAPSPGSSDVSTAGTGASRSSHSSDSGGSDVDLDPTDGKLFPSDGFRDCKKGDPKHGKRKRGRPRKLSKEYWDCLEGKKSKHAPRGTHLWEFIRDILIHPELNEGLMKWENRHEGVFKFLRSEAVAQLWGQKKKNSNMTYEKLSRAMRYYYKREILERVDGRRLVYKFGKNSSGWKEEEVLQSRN
Method in brief: as §1

CRX = CRX (Homo sapiens, UniProt O43186 1-299); conditions: protein: recombinant; tags: N-terminal GST; dsDNA, one strand shown
Sequence of CRX (O43186 whole entry): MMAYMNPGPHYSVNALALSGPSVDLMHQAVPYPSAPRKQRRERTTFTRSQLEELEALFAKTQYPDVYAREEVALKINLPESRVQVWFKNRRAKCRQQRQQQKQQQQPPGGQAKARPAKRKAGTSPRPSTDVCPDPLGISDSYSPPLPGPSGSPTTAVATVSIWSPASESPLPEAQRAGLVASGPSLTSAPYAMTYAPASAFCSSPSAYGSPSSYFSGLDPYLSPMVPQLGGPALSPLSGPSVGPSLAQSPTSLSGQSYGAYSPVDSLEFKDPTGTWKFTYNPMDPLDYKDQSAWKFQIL
Method in brief: as §1

ETV6 = ETV6 (Homo sapiens, UniProt P41212 1-452); conditions: protein: recombinant; tags: N-terminal GST; dsDNA, one strand shown
Sequence of ETV6 (P41212 whole entry): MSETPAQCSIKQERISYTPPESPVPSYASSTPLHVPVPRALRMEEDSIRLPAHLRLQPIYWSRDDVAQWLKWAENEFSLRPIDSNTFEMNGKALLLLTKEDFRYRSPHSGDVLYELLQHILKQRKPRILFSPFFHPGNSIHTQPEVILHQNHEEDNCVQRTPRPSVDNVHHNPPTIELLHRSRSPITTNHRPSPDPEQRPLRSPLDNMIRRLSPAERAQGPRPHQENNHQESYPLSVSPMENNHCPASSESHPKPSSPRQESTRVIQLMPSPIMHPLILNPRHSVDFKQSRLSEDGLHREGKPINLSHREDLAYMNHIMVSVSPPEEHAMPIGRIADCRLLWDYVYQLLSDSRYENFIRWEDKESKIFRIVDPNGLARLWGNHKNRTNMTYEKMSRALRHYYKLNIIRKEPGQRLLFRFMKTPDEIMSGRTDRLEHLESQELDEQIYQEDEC
Method in brief: as §1

ETV2 = target: T3, ETV2 (Homo sapiens, UniProt O00321 1-342); conditions: protein: recombinant; tags: N-terminal GST; dsDNA, one strand shown
T3 sequence: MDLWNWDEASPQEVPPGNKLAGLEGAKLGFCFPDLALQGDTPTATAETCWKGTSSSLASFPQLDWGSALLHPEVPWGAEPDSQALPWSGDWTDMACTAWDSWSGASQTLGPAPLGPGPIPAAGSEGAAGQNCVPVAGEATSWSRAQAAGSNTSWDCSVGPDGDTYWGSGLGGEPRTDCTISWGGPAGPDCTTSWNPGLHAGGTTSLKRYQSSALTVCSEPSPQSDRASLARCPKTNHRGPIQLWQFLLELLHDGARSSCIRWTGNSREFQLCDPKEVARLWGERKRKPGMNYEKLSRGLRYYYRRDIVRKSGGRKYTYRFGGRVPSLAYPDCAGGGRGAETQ
Method in brief: as §1

SPDEF = target: T4, SPDEF (Homo sapiens, UniProt O95238 1-335); conditions: protein: recombinant; tags: N-terminal GST; dsDNA, one strand shown
T4 sequence: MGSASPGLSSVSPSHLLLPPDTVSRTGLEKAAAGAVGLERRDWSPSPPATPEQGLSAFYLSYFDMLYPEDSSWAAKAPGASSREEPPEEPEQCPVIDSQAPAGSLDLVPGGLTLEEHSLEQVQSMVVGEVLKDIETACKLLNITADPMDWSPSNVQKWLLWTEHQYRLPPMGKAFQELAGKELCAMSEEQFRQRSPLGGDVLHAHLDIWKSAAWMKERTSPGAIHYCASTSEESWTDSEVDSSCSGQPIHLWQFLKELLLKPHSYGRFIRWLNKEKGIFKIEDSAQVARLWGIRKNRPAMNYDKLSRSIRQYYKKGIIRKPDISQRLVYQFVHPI
Method in brief: as §1

SPI1 = SPI1 (Homo sapiens, UniProt P17947 1-270); conditions: protein: recombinant; tags: N-terminal GST; dsDNA, one strand shown
Method in brief: as §1

ERF = target: T5, ERF (Homo sapiens, UniProt P50548 1-548); conditions: protein: recombinant; tags: N-terminal GST; dsDNA, one strand shown
T5 sequence: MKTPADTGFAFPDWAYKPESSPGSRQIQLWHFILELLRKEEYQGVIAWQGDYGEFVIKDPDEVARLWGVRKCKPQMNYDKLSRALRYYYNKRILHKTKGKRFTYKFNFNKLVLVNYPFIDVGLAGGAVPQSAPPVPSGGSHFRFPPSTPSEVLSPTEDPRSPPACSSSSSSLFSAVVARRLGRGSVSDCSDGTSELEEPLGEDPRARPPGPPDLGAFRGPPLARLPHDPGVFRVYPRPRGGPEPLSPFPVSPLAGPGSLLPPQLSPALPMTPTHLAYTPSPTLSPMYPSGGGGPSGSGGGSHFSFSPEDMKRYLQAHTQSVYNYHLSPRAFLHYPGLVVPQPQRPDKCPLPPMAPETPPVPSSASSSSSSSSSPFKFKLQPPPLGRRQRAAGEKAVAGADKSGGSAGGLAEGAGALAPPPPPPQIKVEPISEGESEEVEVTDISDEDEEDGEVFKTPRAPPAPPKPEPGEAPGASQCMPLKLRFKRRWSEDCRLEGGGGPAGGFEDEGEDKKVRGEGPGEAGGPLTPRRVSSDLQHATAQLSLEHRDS
Method in brief: as §1

ETV7 = target: T6, ETV7 (Homo sapiens, UniProt Q9Y603 1-341); conditions: protein: recombinant; tags: N-terminal GST; dsDNA, one strand shown
T6 sequence: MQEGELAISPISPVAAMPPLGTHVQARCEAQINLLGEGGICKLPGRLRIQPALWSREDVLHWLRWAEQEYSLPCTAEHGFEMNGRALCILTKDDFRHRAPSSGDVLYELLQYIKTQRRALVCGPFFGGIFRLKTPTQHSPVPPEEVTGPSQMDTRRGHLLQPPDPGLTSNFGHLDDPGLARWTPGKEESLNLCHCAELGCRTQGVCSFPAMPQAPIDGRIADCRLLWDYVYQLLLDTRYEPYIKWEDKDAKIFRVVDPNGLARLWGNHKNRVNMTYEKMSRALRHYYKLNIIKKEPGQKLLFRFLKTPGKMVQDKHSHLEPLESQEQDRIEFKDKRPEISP
Method in brief: as §1

In the case of TTAGGA, the binding signal (EHF) is reported as 1 fold enrichment (6-mer frequency, TF over GST control), the binding signal (HSF1) is reported as 1.28 fold enrichment (6-mer frequency, TF over GST control) and the binding signal (ELF3) is reported as 1.02 fold enrichment (6-mer frequency, TF over GST control). The binding signal (CRX) was 1.77 fold enrichment (6-mer frequency, TF over GST control) and the binding signal (ETV6) was 1 fold enrichment (6-mer frequency, TF over GST control).

With ATCCAG the binding signal (HSF1) was 1.53 fold enrichment (6-mer frequency, TF over GST control) and the binding signal (CRX) was 1.29 fold enrichment (6-mer frequency, TF over GST control).

In the case of AGATTG, the binding signal (HSF1) is reported as 1.01 fold enrichment (6-mer frequency, TF over GST control) and the binding signal (CRX) is reported as 1.06 fold enrichment (6-mer frequency, TF over GST control).

With TACGAG the binding signal (HSF1) was 1.26 fold enrichment (6-mer frequency, TF over GST control), the binding signal (ELF3) was 1.02 fold enrichment (6-mer frequency, TF over GST control) and the binding signal (CRX) was 1.05 fold enrichment (6-mer frequency, TF over GST control).

CGTCGA was tested, and the binding signal (HSF1) was 1.06 fold enrichment (6-mer frequency, TF over GST control), the binding signal (ETV2) was 1.01 fold enrichment (6-mer frequency, TF over GST control) and the binding signal (SPDEF) was 1.02 fold enrichment (6-mer frequency, TF over GST control).

In the case of ACGCGA, the binding signal (HSF1) is reported as 1.04 fold enrichment (6-mer frequency, TF over GST control) and the binding signal (ETV2) is reported as 1.02 fold enrichment (6-mer frequency, TF over GST control).

With TAAGAC the binding signal (HSF1) was 1.22 fold enrichment (6-mer frequency, TF over GST control) and the binding signal (CRX) was 1.72 fold enrichment (6-mer frequency, TF over GST control).

With GGGATT the binding signal (HSF1) was 1.75 fold enrichment (6-mer frequency, TF over GST control) and the binding signal (CRX) was 2.71 fold enrichment (6-mer frequency, TF over GST control).

In the case of GTCTGG, the binding signal (HSF1) is reported as 1.06 fold enrichment (6-mer frequency, TF over GST control) and the binding signal (ETV2) is reported as 1.02 fold enrichment (6-mer frequency, TF over GST control).

With AGAAAG the binding signal (HSF1) was 1.87 fold enrichment (6-mer frequency, TF over GST control) and the binding signal (CRX) was 1.01 fold enrichment (6-mer frequency, TF over GST control).

With TTTAGA the binding signal (SPI1) was 1.05 fold enrichment (6-mer frequency, TF over GST control), the binding signal (HSF1) was 1.37 fold enrichment (6-mer frequency, TF over GST control) and the binding signal (ETV2) was 1.12 fold enrichment (6-mer frequency, TF over GST control). The binding signal (CRX) was 1.59 fold enrichment (6-mer frequency, TF over GST control), the binding signal (ERF) was 1.08 fold enrichment (6-mer frequency, TF over GST control) and the binding signal (ETV7) was 1.05 fold enrichment (6-mer frequency, TF over GST control). For the same sequence, the binding signal (ETV6) was 1.04 fold enrichment (6-mer frequency, TF over GST control).
